Experimental data as given in ChEMBL document CHEMBL2218924, “A broad activity screen in support of a chemogenomic map for kinase signalling research and drug discovery” (Biochem J, 2013).

target: T1, cGMP-dependent protein kinase 1 (Homo sapiens) (UniProt Q13976); details: at 1 µM
T1 sequence (whole entry): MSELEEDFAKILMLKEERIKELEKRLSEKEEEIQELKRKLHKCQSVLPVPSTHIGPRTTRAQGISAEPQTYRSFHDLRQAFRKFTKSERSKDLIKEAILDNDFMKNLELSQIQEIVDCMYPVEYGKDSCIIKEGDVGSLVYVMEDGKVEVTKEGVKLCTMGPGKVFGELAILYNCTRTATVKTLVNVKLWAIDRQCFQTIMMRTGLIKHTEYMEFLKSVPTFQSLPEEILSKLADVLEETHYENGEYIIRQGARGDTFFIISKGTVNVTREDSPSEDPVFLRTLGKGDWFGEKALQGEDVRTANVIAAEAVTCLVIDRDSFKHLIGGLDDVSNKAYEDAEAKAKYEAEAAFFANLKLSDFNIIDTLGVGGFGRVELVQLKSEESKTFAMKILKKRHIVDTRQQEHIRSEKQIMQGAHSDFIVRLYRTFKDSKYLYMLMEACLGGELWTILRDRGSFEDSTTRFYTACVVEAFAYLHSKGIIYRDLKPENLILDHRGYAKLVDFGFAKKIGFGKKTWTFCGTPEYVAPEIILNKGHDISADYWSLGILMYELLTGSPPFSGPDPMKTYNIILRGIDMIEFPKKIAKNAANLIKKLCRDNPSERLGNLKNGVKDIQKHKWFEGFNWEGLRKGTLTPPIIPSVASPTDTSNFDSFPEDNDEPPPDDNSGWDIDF

SMILES | residual activity
CCCC(=O)Oc1ccc2[nH]c(C(=O)c3cc4ccccc4[nH]3)cc2c1 | 101%
COc1cc2nccc(Oc3ccc(NC(=S)NC(=O)c4ccccc4C)cc3)c2cc1OC | 97%
O=S(=O)(c1cccc2cnccc12)N1CCCNCC1 | 57%
Nc1ncnc2c1c(-c1ccc(Oc3ccccc3)cc1)cn2C1CCCC1 | 102%
O=C1C(Cl)=C(N2C(=O)CCC2=O)C(=O)c2ccccc21 | 95%
O=C1NC(=O)c2c1c1c3ccccc3[nH]c1n1cncc21 | 82%
CSc1nc(-c2ccc(F)cc2)c(-c2ccnc(NC(C)c3ccccc3)c2)[nH]1 (stereo unspecified) | 85%
CC(C)c1nn(-c2c(Cl)cccc2Cl)c2nc(Cc3ccc(OCCO)cc3)[nH]c(=O)c12 | 103%
Nc1ncnc2[nH]nc(Nc3ccc(F)cc3)c12 | 100%
NC(=O)Nc1sc(-c2ccc(F)cc2)cc1C(N)=O | 87%
O=C(O)/C=C/c1cc(Br)c(Br)c(Br)c1Br | 94%
O=C1Nc2ccc(Cl)cc2/C1=C/c1cc(Cl)c(O)c(Cl)c1 | 84%
CC(C)(C)n1nc(Cc2cccc3ccccc23)c2c(N)ncnc21 | 109%
O=C1Cc2c([nH]c3ccc(Br)cc23)-c2ccccc2N1 | 98%
COc1cc2nccc(Oc3ccc(NC(=O)Nc4cc(C)on4)c(Cl)c3)c2cc1OC | 101%
O=S(=O)(NCCNC/C=C/c1ccc(Br)cc1)c1cccc2cnccc12 | 4%

target: T1, cGMP-dependent protein kinase 1 (Homo sapiens); details: at 10 µM

SMILES | residual activity
Nc1n[nH]c2nc3ccccc3nc12 | 88%
CCCC(=O)Oc1ccc2[nH]c(C(=O)c3cc4ccccc4[nH]3)cc2c1 | 127%
COc1cc2nccc(Oc3ccc(NC(=S)NC(=O)c4ccccc4C)cc3)c2cc1OC | 97%
O=S(=O)(c1cccc2cnccc12)N1CCCNCC1 | 17%
O=C1NC(=O)C(c2c[nH]c3ccccc23)=C1c1c[nH]c2ccccc12 | 43%
Nc1ncnc2c1c(-c1ccc(Oc3ccccc3)cc1)cn2C1CCCC1 | 96%
O=C1C(Cl)=C(N2C(=O)CCC2=O)C(=O)c2ccccc21 | 96%
O=C1NC(=O)c2c1c1c3ccccc3[nH]c1n1cncc21 | 89%
CSc1nc(-c2ccc(F)cc2)c(-c2ccnc(NC(C)c3ccccc3)c2)[nH]1 (stereo unspecified) | 86%
CC(C)c1nn(-c2c(Cl)cccc2Cl)c2nc(Cc3ccc(OCCO)cc3)[nH]c(=O)c12 | 102%
COc1ccc2c(c1)c(C1=C(c3c[nH]c4ccccc34)C(=O)NC1=O)cn2CCCN(C)C | 28%
Nc1ncnc2[nH]nc(Nc3ccc(F)cc3)c12 | 79%
NC(=O)Nc1sc(-c2ccc(F)cc2)cc1C(N)=O | 73%
O=C(O)/C=C/c1cc(Br)c(Br)c(Br)c1Br | 65%
O=C1Nc2ccc(Cl)cc2/C1=C/c1cc(Cl)c(O)c(Cl)c1 | 79%
CC(C)(C)n1nc(Cc2cccc3ccccc23)c2c(N)ncnc21 | 97%
O=C1Cc2c([nH]c3ccc(Br)cc23)-c2ccccc2N1 | 97%
COc1cc2nccc(Oc3ccc(NC(=O)Nc4cc(C)on4)c(Cl)c3)c2cc1OC | 97%
O=S(=O)(NCCNC/C=C/c1ccc(Br)cc1)c1cccc2cnccc12 | 4%

target: T1, cGMP-dependent protein kinase 1 (Homo sapiens); details: at 1 µM; remark: another data set of the same source

SMILES | residual activity
CCCC(=O)Oc1ccc2[nH]c(C(=O)c3cc4ccccc4[nH]3)cc2c1 | 79%
O=C(c1ccccc1)c1ccc(N2CCOCC2)cc1O | 93%
COc1cc2nccc(Oc3ccc(NC(=S)NC(=O)c4ccccc4C)cc3)c2cc1OC | 69%
O=S(=O)(c1cccc2cnccc12)N1CCCNCC1 | 68%
O=C1NC(=O)C(c2c[nH]c3ccccc23)=C1c1c[nH]c2ccccc12 | 83%
Nc1ncnc2c1c(-c1ccc(Oc3ccccc3)cc1)cn2C1CCCC1 | 82%
N#Cc1c(NC(=O)c2cccc3ccccc23)sc2c1CCCC2 | 96%
O=C1C(Cl)=C(N2C(=O)CCC2=O)C(=O)c2ccccc21 | 101%
O=C1NC(=O)c2c1c1c3ccccc3[nH]c1n1cncc21 | 99%
CC(C)c1nn(-c2c(Cl)cccc2Cl)c2nc(Cc3ccc(OCCO)cc3)[nH]c(=O)c12 | 91%
COc1ccc2c(c1)c(C1=C(c3c[nH]c4ccccc34)C(=O)NC1=O)cn2CCCN(C)C | 64%
O=c1cc(N2CCOCC2)oc2c1ccc1ccccc12 | 91%
O=c1cc(N2CCNCC2)oc2c(-c3ccccc3)cccc12 | 84%
Nc1ncnc2[nH]nc(Nc3ccc(F)cc3)c12 | 95%
NC(=O)Nc1sc(-c2ccc(F)cc2)cc1C(N)=O | 84%
O=C(O)/C=C/c1cc(Br)c(Br)c(Br)c1Br | 82%
O=C1Nc2ccc(Cl)cc2/C1=C/c1cc(Cl)c(O)c(Cl)c1 | 79%
CC(C)(C)n1nc(Cc2cccc3ccccc23)c2c(N)ncnc21 | 86%
O=C1Cc2c([nH]c3ccc(Br)cc23)-c2ccccc2N1 | 83%
COc1cc2nccc(Oc3ccc(NC(=O)Nc4cc(C)on4)c(Cl)c3)c2cc1OC | 105%
O=S(=O)(NCCNC/C=C/c1ccc(Br)cc1)c1cccc2cnccc12 | 4%
